Measured values taken from PubChem BioAssay (Tox21).
Inconclusive results are not listed. A call without a number means that no potency is given here. Calls of active or inactive are those of the source. Unless noted, calls come from the whole dose curve; as a rule, active = well fitted curve in the direction sought with a large enough effect in the repeat runs; inconclusive = weak or mixed curves; inactive = no such curve, though single readings can be large; an effect the other way counts as inactive or inconclusive.

Tests used:
[1] = qHTS assay to identify small molecule antagonists of the estrogen related receptor (ERR) signaling pathway - cell viability counter screen (AID 1224818);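 note: series mostly up to about 46 µM; viability measured after 17.5 h of compound exposure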
Summary of the method: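 Quantitative high-throughput viability counter screen in ERR cells. Compounds (DMSO) incubated 17.5 h at 37 C; read-out was CellTiter-Fluor fluorescence.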

[2] = qHTS assay to identify small molecule antagonists of the estrogen related receptor (ERR) signaling pathway (AID 1224819; note: nearly all actives have a fitted effect of over 50% in size; note: potency is the fitted concentration of half-maximal effect)
Summary of the method: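 ERR reporter cell line (NTP) plated at 2,000 cells/well, settled 6 h at 37C/5% CO2, then exposed to LOPAC compounds for 18 h at 37C. One-Glo luciferase luminescence read after 30 min at room temperature.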

[3] = qHTS assay to identify small molecule agonists of the estrogen related receptor (ERR) signaling pathway (AID 1224820); note: potency is the fitted concentration of half-maximal effect
Summary of the method: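 Following a 6 h settling period, 2,000 ERR cells per well receive DMSO-dissolved compounds by pin tool and incubate 18 h at 37 C; agonist activity is scored from One-Glo luminescence read 30 min post-addition.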

[4] = tested on: estrogen-related receptor alpha (ERRalpha) with PGC-1alpha coactivator, human; assay: qHTS assay to identify small molecule antagonists of the estrogen related receptor signaling pathway with the pleiotropic PPARgamma coactivator (PGC) (AID 1224821; calls by dose curve; note: nearly all actives have a fitted effect of over 50% in size; note: potency is the fitted concentration of half-maximal effect)
Summary of the method: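 Screening used NTP's PGC/ERR cells, dosed via pin tool with compound in DMSO alongside positive and negative controls. After 18 h at 37 C, One-Glo reagent sat 30 min at room temperature before luminescence detection.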

[5] = qHTS assay to identify small molecule antagonists of the estrogen related receptor signaling pathway with the pleiotropic PPARgamma coactivator (PGC) cell viability counter screen (AID 1224822; note: potency is the fitted concentration of half-maximal effect)
Summary of the method: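 Cytotoxicity in the PGC/ERR cell line is assessed with CellTiter-Fluor, read as fluorescence intensity 30 min after reagent addition, following 17.5 h compound treatment at 37 C.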

[6] = qHTS assay to identify small molecule agonists of the estrogen related receptor signaling pathway with the pleiotropic PPARgamma coactivator (PGC) (AID 1224823); note: potency is the fitted concentration of half-maximal effect
Summary of the method: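 In this quantitative high-throughput screen, an 18 h, 37 C treatment of PGC/ERR cells with compounds in DMSO preceded a One-Glo luminescence read taken after 30 min at room temperature.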

SMILES	Potency [1]	Potency [2]	Potency [3]	Potency [4]	Potency [5]	Potency [6]
O=C1c2c(O)cc(O)cc2OC(c2ccc(O)c(O)c2)C1O (stereo not given)	inactive	inactive	inactive	inactive	inactive	inactive
C=C1C[C@@]23CC[C@H]4[C@@](C)(CCC[C@@]4(C)C(=O)O)[C@@H]2CC[C@]1(O)C3	inactive	inactive	inactive	inactive	inactive	inactive
NCCCCNCCCN	inactive	inactive	inactive	inactive	inactive	inactive
NCCNS(=O)(=O)c1cccc2c(Cl)cccc12	inactive	inactive	inactive	inactive	inactive	inactive
N#Cc1cc2nc(O)c(O)nc2cc1[N+](=O)[O-]	inactive	inactive	inactive	inactive	inactive	inactive
NC1CCN(O)C1=O (stereo not given)	inactive	inactive	inactive	inactive	inactive	inactive
Brc1ccc([C@H]2CN3CCSC3=N2)cc1	inactive	inactive	inactive	inactive	inactive	inactive
NC(=O)c1cc[n+](CC2=C(C(=O)O)N3C(=O)[C@@H](NC(=O)[C@@H](c4ccccc4)S(=O)(=O)[O-])[C@H]3SC2)cc1	inactive	inactive	inactive	inactive	inactive	inactive
O=C(OCCN1CCOCC1)C1(c2ccccc2)CCCCC1	inactive	inactive	inactive	inactive	inactive	inactive
N=S(=O)(O)Cc1noc2ccccc12	inactive	inactive	inactive	inactive	inactive	inactive
CN(C)CCCc1cc(C(=O)Nc2ccc(-c3ccncc3)cc2)ccc1O	inactive	inactive	inactive	inactive	inactive	inactive
O=C(O)CCC(C(=O)O)N1C(=O)c2ccccc2C1=O (stereo not given)	inactive	inactive	inactive	inactive	inactive	inactive
Fc1cccc(/C=N/N=C/c2cccc(F)c2)c1	inactive	inactive	15.5 µM (active)	inactive	inactive	12.3 µM (active)
CCCCOc1cc(CC2CNC(=O)N2)ccc1OC (stereo not given)	inactive	inactive	inactive	inactive	inactive	inactive
CN(C)C(=O)/N=N/C(=O)N(C)C	inactive	inactive	inactive	inactive	inactive	inactive
O=c1ccn([C@@H]2O[C@H](COP(=O)(O)OP(=O)(O)O)[C@@H](O)[C@H]2O)c(=O)[nH]1	inactive	inactive	inactive	inactive	inactive	inactive
C=CCNc1ncnc2ccc(Br)cc12	inactive	9.44 µM (active)	inactive	10.2 µM (active)	inactive	inactive
OC[C@H]1O[C@H](n2cnc3c(N[C@H]4CCC[C@@H]4O)ncnc32)[C@H](O)[C@@H]1O	inactive	inactive	inactive	inactive	inactive	9.08 µM (active)
O=c1[nH]c2cc([N+](=O)[O-])c([N+](=O)[O-])cc2[nH]c1=O	inactive	inactive	inactive	inactive	inactive	inactive
N[C@@H](CS(=O)O)C(=O)O	inactive	inactive	inactive	inactive	inactive	inactive
CN[C@H](CC(=O)O)C(=O)O	inactive	inactive	inactive	inactive	inactive	inactive
Cc1ccc(O)c(N=Nc2ccccc2)n1	inactive	inactive	8.41 µM (active)	inactive	5.52 µM (active)	inactive
CSc1nc(N)c2ncn([C@@H]3O[C@H](COP(=O)(O)OP(=O)(O)OP(=O)(O)O)C(O)[C@H]3O)c2n1 (stereo not given in full)	inactive	inactive	inactive	inactive	inactive	inactive
CC(=O)N[C@H](C(=O)O)C(C)(C)SN=O	inactive	inactive	inactive	inactive	inactive	inactive
COc1cc(CC(=O)O)ccc1O	inactive	inactive	inactive	inactive	inactive	inactive
[Li+]	inactive	inactive	inactive	inactive	inactive	inactive
Nc1nc(Cl)nc2c1ncn2[C@@H]1O[C@H](CO)C(O)[C@H]1O (stereo not given in full)	inactive	inactive	inactive	inactive	inactive	1.23 µM (active)
O=C(O)CNC(=O)C(CS)Cc1ccccc1 (stereo not given)	inactive	inactive	inactive	inactive	inactive	inactive
N[C@@H](CC(=O)O)C(=O)O	inactive	inactive	inactive	inactive	inactive	inactive
C[C@H](O)C(=O)C1=Nc2c(nc(N)[nH]c2=O)NC1	inactive	inactive	inactive	inactive	inactive	inactive
